From paper PMC9911399, “Two distinct binding modes provide the RNA-binding protein RbFox with extraordinary sequence specificity”
Substitutions are numbered along the chain they refer to; changes in the protein carry UniProt numbers. Whole data set: some 16,000 sequences, median “ka relative to ugcaugu” near 0.0091, cut for the highest 2% near 0.032. The list comes from a sample in which the highest values are over-represented; it also holds similar and randomly drawn sequences.

B1: CAGCUCA (DNA:RNA)
RNA: GGGAGACCGGAAUUCAGAUUGUCCCAGCUCAUUAAAUCCCGUCGUAGCCACCA
DNA 1: CAATCTGAATTCCGGTCTCCC
DNA 2: TGGTGGCTACGACGGGATT
B2: GUAUCUG (DNA:RNA)
RNA: GGGAGACCGGAAUUCAGAUUGUCCGUAUCUGUUAAAUCCCGUCGUAGCCACCA
DNA 1: CAATCTGAATTCCGGTCTCCC
DNA 2: TGGTGGCTACGACGGGATT
B3: AAUGCCC (DNA:RNA)
RNA: B1 RNA with C25A, G27U, C28G, U29C, A31C
DNA 1: CAATCTGAATTCCGGTCTCCC
DNA 2: TGGTGGCTACGACGGGATT
B4: UGAACGA (DNA:RNA)
RNA: B2 RNA with G25U, U26G, U28A, U30G, G31A
DNA 1: CAATCTGAATTCCGGTCTCCC
DNA 2: TGGTGGCTACGACGGGATT
B5: CUAGAGG (DNA:RNA)
RNA: B2 RNA with G25C, U28G, C29A, U30G
DNA 1: CAATCTGAATTCCGGTCTCCC
DNA 2: TGGTGGCTACGACGGGATT
B6: UAGCGUU (DNA:RNA)
RNA: B1 RNA with C25U, U29G, C30U, A31U
DNA 1: CAATCTGAATTCCGGTCTCCC
DNA 2: TGGTGGCTACGACGGGATT
B7: UGACAAC (DNA:RNA)
RNA: B1 RNA with C25U, A26G, G27A, U29A, C30A, A31C
DNA 1: CAATCTGAATTCCGGTCTCCC
DNA 2: TGGTGGCTACGACGGGATT
B8: AACUUUA (DNA:RNA)
RNA: B1 RNA with C25A, G27C, C28U, C30U
DNA 1: CAATCTGAATTCCGGTCTCCC
DNA 2: TGGTGGCTACGACGGGATT
B9: UGCUGAG (DNA:RNA)
RNA: B2 RNA with G25U, U26G, A27C, C29G, U30A
DNA 1: CAATCTGAATTCCGGTCTCCC
DNA 2: TGGTGGCTACGACGGGATT
B10: GCUGUCG (DNA:RNA)
RNA: B1 RNA with C25G, A26C, G27U, C28G, A31G
DNA 1: CAATCTGAATTCCGGTCTCCC
DNA 2: TGGTGGCTACGACGGGATT
B11: UGAGGAG (DNA:RNA)
RNA: B2 RNA with G25U, U26G, U28G, C29G, U30A
DNA 1: CAATCTGAATTCCGGTCTCCC
DNA 2: TGGTGGCTACGACGGGATT
B12: GCUGUUG (DNA:RNA)
RNA: B2 RNA with U26C, A27U, U28G, C29U
DNA 1: CAATCTGAATTCCGGTCTCCC
DNA 2: TGGTGGCTACGACGGGATT
B13: UGUCCGU (DNA:RNA)
RNA: B1 RNA with C25U, A26G, G27U, U29C, C30G, A31U
DNA 1: CAATCTGAATTCCGGTCTCCC
DNA 2: TGGTGGCTACGACGGGATT
B14: UGUGUGG (DNA:RNA)
RNA: B1 RNA with C25U, A26G, G27U, C28G, C30G, A31G
DNA 1: CAATCTGAATTCCGGTCTCCC
DNA 2: TGGTGGCTACGACGGGATT
B15: GUCCUGU (DNA:RNA)
RNA: B1 RNA with C25G, A26U, G27C, C30G, A31U
DNA 1: CAATCTGAATTCCGGTCTCCC
DNA 2: TGGTGGCTACGACGGGATT
B16: UGAGUUG (DNA:RNA)
RNA: B2 RNA with G25U, U26G, U28G, C29U
DNA 1: CAATCTGAATTCCGGTCTCCC
DNA 2: TGGTGGCTACGACGGGATT
B17: GCUGCUG (DNA:RNA)
RNA: B2 RNA with U26C, A27U, U28G
DNA 1: CAATCTGAATTCCGGTCTCCC
DNA 2: TGGTGGCTACGACGGGATT

The binders below were run against T1, RBFOX1 RRM (Homo sapiens, UniProt Q9NWB1 109-208) (assay: EMSA; HiTS-Eq, 1 nM pool, 10 min; buffer printed only for the single-RNA assays: 10 mM Tris pH 7.5, 150 mM NaCl, 3.4 mM EDTA, 0.001% NP-40, 30 C). Conditions: tags: His6 N-terminal (pET28a); label: 5' 32P.
T1 sequence: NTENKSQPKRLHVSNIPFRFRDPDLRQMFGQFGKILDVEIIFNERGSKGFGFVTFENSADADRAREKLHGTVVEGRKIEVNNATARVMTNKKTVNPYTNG
How it was run: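 These values rest on relative association constants, computed from read-count changes of each RNA species versus the control reaction and normalised to the cognate motif. Reads came from free RNA recovered by 8% native PAGE after purified RbFox RRM (wild type or mutant) at increasing concentrations was equilibrated for 10 min in 50 µL with 1 nM of a 5′-radiolabelled pool with 7 randomized nucleotides and DNA-annealed flanks.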

Question: How did the binding signal turn out when B1 was run?
Answer: 0.00282 KA relative to UGCAUGU

Question: With B2 as the binder, how does the binding signal read?
Answer: 0.015 KA relative to UGCAUGU

Question: With B3 as the binder, how does the binding signal read?
Answer: 0.00474 KA relative to UGCAUGU

Question: For B4, which binding signal is on record?
Answer: 0.0199 KA relative to UGCAUGU

Question: How did the binding signal turn out when B5 was run?
Answer: 0.00494 KA relative to UGCAUGU

Question: Which binding signal does the source give for B6 here?
Answer: 0.0117 KA relative to UGCAUGU

Question: With B7 as the binder, how does the binding signal read?
Answer: 0.00863 KA relative to UGCAUGU

Question: How did the binding signal turn out when B8 was run?
Answer: 0.000524 KA relative to UGCAUGU

Question: With B9 as the binder, how does the binding signal read?
Answer: 0.0319 KA relative to UGCAUGU

Question: How did the binding signal turn out when B10 was run?
Answer: 0.0197 KA relative to UGCAUGU

Question: Which binding signal does the source give for B11 here?
Answer: 0.0109 KA relative to UGCAUGU

Question: For B12, which binding signal is on record?
Answer: 0.028 KA relative to UGCAUGU

Question: Which binding signal does the source give for B13 here?
Answer: 0.0131 KA relative to UGCAUGU

Question: Which binding signal does the source give for B14 here?
Answer: 0.0178 KA relative to UGCAUGU

Question: B15 was tested. Which binding signal did it give?
Answer: 0.0155 KA relative to UGCAUGU

Question: How did the binding signal turn out when B16 was run?
Answer: 0.0276 KA relative to UGCAUGU

Question: For B17, which binding signal is on record?
Answer: 0.0323 KA relative to UGCAUGU
